By inhibition is commonly meant the relative decrease from the control value, in per cent.

Molecules are shown by their SMILES. Active and inactive are the calls of the source.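 Rule for the calls, unless noted: active = fluorescence slope higher than the sample average by over 3 SD (cut at about -0.22 in these data, passing the limit was not always enough); inactive = the rest.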

A short description of assay [1]: inhibitors of TNFa-induced NFkB p65 translocation, primary screen, imaging, HUVEC, MLSMR starter and 10KST1 sets (AID 438;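 active = inhibition above 20% together with a positive visual image hit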;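 note: compound added about 3h40 before a 20 min TNFalpha stimulation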;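 for inhibition: signal is the nuclear over cytoplasmic p65 intensity ratio per well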). The conditions noted are these: HUVEC TNFa-induced p65 nuclear translocation; cell count: measured here: nuclei count (cytotoxicity indicator), at 2.08 µM; inhibition: at 2 µM, stronger effect = higher value, 0% TNFa-plus-vehicle, 100% no-TNFa wells.
A short description of assay [2]: inhibitors of mutant huntingtin aggregation, primary screen, imaging, exon1htt(103Q)mCFP cells, high-content imaging (AID 483;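 active = visual image review flags a hit and inhibition of aggregation exceeds 20%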;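 note: compound exposure lasted 3 days before fixation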;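 for nuclei count: percent of the per-plate median nuclei count of sample wells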). The conditions noted are these: exon1htt(103Q)mCFP cell line, aggregate imaging, at 2 µM; inhibition of aggregation: stronger effect = higher value; nuclei count: measured here: cell count, toxicity.
Assay [3] can be described thus: inhibitors of E-selectin induction by TNFa, primary screen, imaging, HUVEC, immunofluorescence, MLSMR starter and 10KST1 sets (AID 487;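 active = visually confirmed hit in the image check and inhibition above 20%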;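 for inhibition: signal is fraction of cell area covered by stained E-selectin grains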;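 for nuclei count: 100% = median nuclei count of all wells on the same plate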). The conditions noted are these: HUVEC TNFalpha-induced E-selectin immunofluorescence imaging, at 2 µM; inhibition: stronger effect = higher value; nuclei count: measured here: cell number, toxicity.
In assay [4] the target is Voltage-gated potassium channel subunit beta-2 (Rattus norvegicus) (UniProt P62483). The experiment in a line: KvBeta enzyme negative modulators, primary screen, biochemical, NADPH fluorescence (AID 622).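 Note: slope of raw intensity against log time taken from 70 to 1610 s.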 The conditions noted are these: recombinant KvBeta, 4-cyanobenzaldehyde reduction, at 10 µM, stronger effect = higher value.
Assay [5] has the same target. The experiment in a line: KvBeta positive modulators, primary screen, biochemical, NADPH fluorescence (AID 623;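 active = NADPH fluorescence slope more negative than the mean of all samples by about 3 SD, 99.7% confidence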;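 note: fluorescence intensity change per second fitted from 20 to 320 s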). The conditions noted are these: Recombinant KvBeta, NADPH fluorescence decrease slope, 10 min; at 10 µM; stronger effect = lower value.
Assay [6] addresses Alpha-2C adrenergic receptor (Homo sapiens) (UniProt P18825). The experiment in a line: modulators of alpha2C/GIRK thallium flux, primary screen, cell-based, HEK293 alpha2C/GIRK1/2 (AID 624;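 active = fluorescence slope after compound addition differing from the mean of all screened samples at 99.7% confidence, in either direction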;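 note: slope of fluorescence ratio to pre-addition baseline per second over 15 to 24 s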). As to conditions: thallium flux BTC fluorescence, at 10 µM, actives lie on both sides.
The nature of assay [7]: inhibitors of Sendai virus-induced IRF3 signaling, primary screen, TLR/RLR signaling modifier project, cell-based, Sendai virus stimulus, luciferase, 10K MLSCN set (AID 602276;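 active = inhibition at or above 50% at 10 µM; inactive = inhibition below 50%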;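 note: firefly luciferase from ISG56 promoter only with Renilla not read in this screen; 0% = Sendai virus plus DMSO and 100% = medium plus DMSO without virus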). The conditions noted are these: HEK293 RL24 IRF3 luciferase reporter, at 10 µM, stronger effect = higher value.
Assay [8] is described as follows: inhibitors of poly I:C-induced TLR3 signaling, primary screen, cell-based, poly I:C stimulus, luciferase, 10K MLSCN set (AID 602277;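 active = inhibition of the reporter signal at or above 50%; inactive = inhibition below 50%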). As to conditions: HEK293-TLR3 RL24 IRF3 luciferase reporter, at 10 µM, stronger effect = higher value.

Voltage-gated potassium channel subunit beta-2 (Rattus norvegicus), sequence (P62483 whole entry, looked up): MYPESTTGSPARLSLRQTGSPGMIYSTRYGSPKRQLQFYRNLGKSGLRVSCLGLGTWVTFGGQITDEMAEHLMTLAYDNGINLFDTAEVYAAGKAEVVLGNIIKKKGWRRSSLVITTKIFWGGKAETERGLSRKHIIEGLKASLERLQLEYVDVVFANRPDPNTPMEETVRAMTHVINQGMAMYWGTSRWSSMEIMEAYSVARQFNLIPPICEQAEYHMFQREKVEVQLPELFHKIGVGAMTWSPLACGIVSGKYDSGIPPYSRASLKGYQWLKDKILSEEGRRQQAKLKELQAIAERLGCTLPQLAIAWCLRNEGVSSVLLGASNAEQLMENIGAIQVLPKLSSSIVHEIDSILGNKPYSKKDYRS
Alpha-2C adrenergic receptor (Homo sapiens), sequence (P18825 whole entry, looked up): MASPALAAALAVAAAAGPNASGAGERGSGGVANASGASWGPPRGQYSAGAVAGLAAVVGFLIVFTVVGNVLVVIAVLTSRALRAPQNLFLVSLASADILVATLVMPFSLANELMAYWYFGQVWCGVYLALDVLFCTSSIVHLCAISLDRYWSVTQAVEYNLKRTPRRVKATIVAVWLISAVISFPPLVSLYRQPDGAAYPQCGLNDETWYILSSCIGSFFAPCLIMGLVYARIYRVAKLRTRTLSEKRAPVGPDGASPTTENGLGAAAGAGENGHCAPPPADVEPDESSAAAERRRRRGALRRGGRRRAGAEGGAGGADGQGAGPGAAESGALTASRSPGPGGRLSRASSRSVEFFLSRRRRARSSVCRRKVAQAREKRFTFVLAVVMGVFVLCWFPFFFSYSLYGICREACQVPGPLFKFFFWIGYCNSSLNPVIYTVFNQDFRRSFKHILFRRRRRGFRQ

Turning to `COc1ccc(NC(=O)NCCN2C(=O)C3C4C=CC(C4)C3C2=O)cc1` (stereo not drawn), the cell count in assay [1] amounted to 572. The inhibition was -0.8% (inactive) in assay [1], -25.1% (inactive) in assay [3], -29.6% (inactive) in assay [7] and -73.3% (inactive) in assay [8]. Besides, the inhibition of aggregation in assay [2] was 0.8% (inactive). Further, the nuclei count in assay [2] worked out at 75.5%; in assay [3], 110%. Also, the fluorescence slope in assay [4] was -0.54 (inactive). The NADPH fluorescence slope in assay [5] was -3.1e-05 (inactive). Moreover, in assay [6], the slope is 0.00569 (inactive).
For the compound `Cc1cc(C)cc(Nc2ncc3c(n2)CC(c2ccco2)CC3=O)c1` (stereo not drawn), the cell count in assay [1] turned out to be 465. Also, the inhibition in assay [1] was -18.3% (inactive); in assay [3] it was -88% (inactive); in assay [7], 14.2% (inactive); in assay [8] it was -2.34% (inactive). The inhibition of aggregation in assay [2] was -14.3% (inactive). Moreover, the figures for the nuclei count in assay [2] and in assay [3] were 106% and 114%, respectively. Further, in assay [4], the fluorescence slope is -0.385 (inactive). Further, in assay [5], the NADPH fluorescence slope is -3e-05 (inactive). Also, in assay [6], the slope was 0.00418 (inactive).
Consider `O=C(O)c1[nH]c2ccc(Cl)cc2c1CC(=O)N1CCN(C(=O)c2ccco2)CC1`, for which the cell count in assay [1] was 374. The inhibition in assay [1] was -0.5% (inactive); in assay [3], -73.3% (inactive); in assay [7], 7.71% (inactive); in assay [8], 0.844% (inactive). The inhibition of aggregation in assay [2] is -8.5% (inactive). The values for the nuclei count in assay [2] and in assay [3] were 99.6% and 103%, respectively. Also, in assay [4], the fluorescence slope was -0.401 (inactive). Further, in assay [5], the NADPH fluorescence slope was -3.1e-05 (inactive). For the same compound, in assay [6], the slope was 0.003 (inactive).
On to `COc1ccc(OC)c2[nH]c(=O)c(CCNC(=O)CC(C)C)cc12`, for which the cell count in assay [1] was determined as 325. Further, the inhibition is -12.8% (inactive) in assay [1], 62.7% (active) in assay [3], -1.86% (inactive) in assay [7] and 2.61% (inactive) in assay [8]. The inhibition of aggregation in assay [2] is 2% (inactive). For the same compound, the nuclei count worked out at 91.9% in assay [2] and 89.8% in assay [3]. Further, the fluorescence slope in assay [4] was -0.508 (inactive). In addition, in assay [5], the NADPH fluorescence slope is -4.7e-05 (inactive). Also, in assay [6], the slope was 0.00505 (inactive).
For the compound `COCCN(CCOC)C(=O)c1sc2nc(-c3ccccc3)cn2c1C`, the cell count in assay [1] is 752. For the same compound, the inhibition was -10.7% (inactive) in assay [1], -55.5% (inactive) in assay [3], 9.08% (inactive) in assay [7] and 7.03% (inactive) in assay [8]. The inhibition of aggregation in assay [2] was -5.6% (inactive). The nuclei count in assay [2] worked out at 119%; in assay [3] it was 127%. Moreover, the fluorescence slope in assay [4] was -0.39 (inactive). Besides, the NADPH fluorescence slope in assay [5] was -9.4e-06 (inactive). Besides, the slope in assay [6] is 0.00336 (inactive).
As to `COc1ccc(C(=O)NCc2nnc(SC)n2C2CCCCC2)cc1`, the cell count in assay [1] was 591. Moreover, the inhibition in assay [1] was -2.4% (inactive); in assay [3], -35.7% (inactive); in assay [7] it was 18.8% (inactive); in assay [8] it was 26% (inactive). For the same compound, the inhibition of aggregation in assay [2] is -1.1% (inactive). Further, the nuclei count is 96% in assay [2] and 101% in assay [3]. In addition, the fluorescence slope in assay [4] is -0.521 (inactive). Besides, in assay [5], the NADPH fluorescence slope was -3.9e-05 (inactive). Besides, the slope in assay [6] is 0.00737 (inactive).
For the compound `COc1ccc(S(=O)(=O)Nc2ccc(S(=O)(=O)N3CCCCC3)cc2)cc1OC`, the cell count in assay [1] amounted to 444. Besides, the inhibition was -4.8% (inactive) in assay [1], -34.6% (inactive) in assay [3], 5.56% (inactive) in assay [7] and 29.1% (inactive) in assay [8]. Also, in assay [2], the inhibition of aggregation is -3.5% (inactive). Besides, the nuclei count in assay [2] was determined as 110%; in assay [3] it was 99.1%. Besides, the fluorescence slope in assay [4] is -0.459 (inactive). Moreover, the NADPH fluorescence slope in assay [5] is -4.3e-05 (inactive). Besides, the slope in assay [6] is 0.00325 (inactive).
On to `CCN(CC(=O)O)S(=O)(=O)c1cc(Cl)ccc1Cl`, for which the cell count in assay [1] was 353. In addition, the inhibition in assay [1] was 5.6% (inactive); in assay [3] it was -33.4% (inactive); in assay [7] it was -0.0466% (inactive); in assay [8], -0.284% (inactive). Moreover, in assay [2], the inhibition of aggregation was 10.8% (inactive). For the same compound, the results for the nuclei count in assay [2] and in assay [3] were 97.3% and 75.2%, respectively. Further, the fluorescence slope in assay [4] was -0.416 (inactive). In assay [5], the NADPH fluorescence slope is -2.7e-05 (inactive). Further, in assay [6], the slope is 0.00473 (inactive).
As to `Cc1cc(C(=O)Nc2ccc(S(=O)(=O)Nc3onc(C)c3C)cc2)cs1`, in assay [1], the cell count worked out at 608. The inhibition in assay [1] was -3% (inactive); in assay [3], -17.7% (inactive); in assay [7], 5.43% (inactive); in assay [8], 8.03% (inactive). Further, the inhibition of aggregation in assay [2] is 15.4% (inactive). The nuclei count in assay [2] amounted to 94.1%; in assay [3] it was 105%. For the same compound, the fluorescence slope in assay [4] was -0.361 (inactive). Also, in assay [5], the NADPH fluorescence slope was -5e-05 (inactive). For the same compound, the slope in assay [6] is 0.00493 (inactive).
With `COCCSc1nnc(NC(=O)CSCc2ccccc2)s1`, the cell count in assay [1] was 524. In addition, the inhibition in assay [1] is -14.6% (inactive); in assay [3], -31.2% (inactive); in assay [7], 19% (inactive); in assay [8], 26.7% (inactive). In addition, the inhibition of aggregation in assay [2] was 3.8% (inactive). In addition, the figures for the nuclei count in assay [2] and in assay [3] were 112% and 89.4%, respectively. Besides, the fluorescence slope in assay [4] was -0.528 (inactive). Also, the NADPH fluorescence slope in assay [5] was -3.2e-05 (inactive). The slope in assay [6] was 0.00459 (inactive).
With `O=C(CSc1nnc(-c2ccccc2)o1)N1CCc2ccccc2C1`, the cell count in assay [1] came out at 400. Also, the inhibition is -4.2% (inactive) in assay [1], -104% (inactive) in assay [3], 7.64% (inactive) in assay [7] and 22.9% (inactive) in assay [8]. The inhibition of aggregation in assay [2] was 2.7% (inactive). Further, the nuclei count in assay [2] worked out at 101%; in assay [3], 121%. Further, the fluorescence slope in assay [4] was -0.382 (inactive). For the same compound, in assay [5], the NADPH fluorescence slope was -6.2e-05 (inactive). Moreover, in assay [6], the slope is 0.00577 (inactive).
For the compound `CCCc1[nH]nc2c1C(c1cn[nH]c1-c1ccc(F)cc1)C(C#N)=C(N)O2` (stereo not drawn), the cell count in assay [1] came out at 438. The inhibition is -8.3% (inactive) in assay [1], -43.7% (inactive) in assay [3], 18.7% (inactive) in assay [7] and 23.5% (inactive) in assay [8]. Moreover, in assay [2], the inhibition of aggregation is 11.7% (inactive). Also, the values for the nuclei count in assay [2] and in assay [3] were 89.8% and 137%, respectively. Further, the fluorescence slope in assay [4] is -0.38 (inactive). Further, the NADPH fluorescence slope in assay [5] was -0.000105 (inactive). Further, in assay [6], the slope is 0.00672 (inactive).
`COc1ccc(N(CC(=O)Nc2ccc3c(c2)OCCO3)S(=O)(=O)c2cccnc2)cc1`: the cell count in assay [1] amounted to 515. Besides, the inhibition was -3.3% (inactive) in assay [1], -36.8% (inactive) in assay [3], -5.76% (inactive) in assay [7] and 17.1% (inactive) in assay [8]. In assay [2], the inhibition of aggregation is 13.1% (inactive). The nuclei count is 117% in assay [2] and 122% in assay [3]. In addition, the fluorescence slope in assay [4] is -0.608 (inactive). In assay [5], the NADPH fluorescence slope was -7e-05 (inactive). The slope in assay [6] is 0.00783 (inactive).

For the origin of these results see PubChem BioAssay.
